Laboratory results reported in PubChem BioAssay (NCI).
Compounds without any hit were thinned out: in the full panel of roughly 83,000, 20% have a hit.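 Cell lines were cultured in 96-well plates, exposed to a single compound concentration, and assessed for percent growth 48 hours later.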 Calls of active or inactive are those of the source. The calls were made as follows: active = growth percent below 10; inactive = the rest.

Legend:
Experiment in all cases: NCI-60 one-dose screen, 48 h (100 = growth as untreated, 0 = no growth, -100 = all killed)
[1] = system: DU-145 prostate; conditions: 10 µM
[2] = system: K-562 leukemia; conditions: 10 µM
[3] = system: MALME-3M melanoma; conditions: 10 µM
[4] = system: MDA-MB-231 breast; conditions: 10 µM
[5] = system: RXF 393 renal; conditions: 10 µM
[6] = system: SF-268 CNS; conditions: 10 µM
[7] = system: SF-295 CNS; conditions: 10 µM
[8] = system: SF-539 CNS; conditions: 10 µM
[9] = system: UACC-257 melanoma; conditions: 10 µM
[10] = system: M14 melanoma; conditions: 10 µM
[11] = system: HCT-15 colon; conditions: 10 µM
[12] = system: HT29 colon; conditions: 10 µM
[13] = system: SNB-19 CNS; conditions: 10 µM
[14] = system: U251 CNS; conditions: 10 µM
[15] = system: PC-3 prostate; conditions: 10 µM
[16] = system: SK-MEL-5 melanoma; conditions: 10 µM
[17] = system: UACC-62 melanoma; conditions: 10 µM unless noted
[18] = system: LOX IMVI melanoma; conditions: 10 µM
[19] = system: SK-MEL-28 melanoma; conditions: 10 µM
[20] = system: SNB-75 CNS; conditions: 10 µM

Measured: growth

C#C[C@H]1CCCCCC1O (stereo not given in full)
inactive: [1] 110% | [2] 101% | [3] 104% | [4] 102% | [5] 103% | [6] 105% | [7] 108% | [8] 106% | [9] 107% | [10] 107% | [11] 114% | [12] 107% | [13] 106% | [14] 99.7% | [15] 90.1% | [16] 98.1% | [17] 100% | [18] 97%

NC(=O)N/N=C\c1ccco1
inactive: [1] 131% | [2] 100% | [3] 114% | [4] 110% | [5] 109% | [6] 112% | [7] 132% | [8] 109% | [9] 85.1% | [10] 104% | [11] 107% | [12] 103% | [13] 102% | [14] 101% | [15] 104% | [16] 107% | [18] 102% | [19] 116%

CC1(C)N=C(N)N=C(N)N1c1ccc(Cl)cc1
inactive: [1] 55.2% | [2] 20.1% | [3] 63.4% | [4] 69% | [5] 71% | [6] 36.6% | [8] 22.7% | [9] 64% | [11] 73.6% | [12] 29.8% | [20] 75.8% | [13] 58% | [14] 31.5% | [15] 33.1% | [16] 31.7% | [17] 41.4% | [18] 24.6% | [19] 90.4%
active: [7] 4.05%

COc1cccc(Sc2ccc([N+](=O)[O-])c3no[n+]([O-])c23)c1
active: [2] 8.93% | [5] -54%
inactive: [1] 67.3% | [3] 27.7% | [4] 74.2% | [6] 62.6% | [7] 95.9% | [8] 95.4% | [9] 96.7% | [10] 72.1% | [12] 30.2% | [20] 31.8% | [13] 83.3% | [15] 59.4% | [16] 88.9% | [17] 53.2% | [18] 28.9% | [19] 55%

CC(=O)c1ccc(C)c(N)c1
inactive: [1] 110% | [2] 102% | [3] 107% | [4] 115% | [5] 111% | [6] 100% | [7] 101% | [8] 101% | [9] 102% | [10] 92.5% | [11] 100% | [20] 97.6% | [13] 99% | [14] 98.4% | [15] 92.8% | [16] 110% | [18] 76.8% | [19] 105%

O=C(CN1CCNCC1)N1CCOCC1
inactive: [1] 130% | [2] 97.5% | [3] 96.3% | [4] 110% | [5] 123% | [6] 110% | [7] 102% | [8] 99.5% | [9] 109% | [10] 103% | [11] 104% | [20] 86.9% | [13] 102% | [14] 106% | [15] 100% | [16] 110% | [17] 106% | [19] 115%

CCOc1ccc2[nH]c(=S)sc2c1
inactive: [1] 111% | [2] 90.8% | [3] 97.8% | [4] 104% | [5] 116% | [6] 103% | [7] 111% | [8] 106% | [9] 104% | [10] 99% | [11] 108% | [20] 92% | [13] 103% | [14] 106% | [15] 101% | [16] 101% | [17] 104% | [18] 98.6% | [19] 109%

O=[N+]([O-])c1ccc(Sc2ccncn2)c([N+](=O)[O-])c1
inactive: [1] 85.4% | [2] 26.3% | [3] 86.6% | [4] 84.1% | [5] 81.7% | [6] 89% | [7] 113% | [8] 22.9% | [9] 64.7% | [11] 85.3% | [20] 81.8% | [13] 106% | [14] 106% | [15] 71.9% | [16] 93.1% | [17] 74.1% | [19] 96.1%
active: [10] 8.79% | [18] 4.84%

COc1cc2c3c(n(C)c(=O)c2cc1OC)-c1cc2c(cc1C3=O)OCO2
inactive: [1] 56.5% | [2] 40.8% | [3] 81.6% | [4] 97.1% | [5] 75.7% | [6] 59.3% | [7] 29.4% | [8] 63.7% | [9] 78.2% | [10] 63% | [12] 47.4% | [20] 10.5% | [13] 54.6% | [14] 36% | [15] 46.8% | [16] 63.6% | [17] 40.1% | [18] 39.9%

COc1ccc2c(NCCCCCCCCNc3c4ccccc4nc4cc(OC)ccc34)c3ccccc3nc2c1
active: [1] -100% | [2] -100% | [3] -98.1% | [4] -89.5% | [5] -74.3% | [6] -99.3% | [7] -92.1% | [8] -100% | [9] -88.8% | [10] -100% | [12] -100% | [20] -100% | [13] -86.7% | [14] -100% | [15] -100% | [16] -100% | [17] -100% | [18] -98.6% | [19] -100%

O=C(NN=C1CCCCC1)C(=O)NN=C1CCCCC1
inactive: [1] 121% | [2] 81.1% | [3] 127% | [4] 113% | [5] 107% | [6] 99.1% | [7] 113% | [8] 101% | [9] 108% | [11] 108% | [12] 98.6% | [20] 103% | [13] 110% | [14] 107% | [15] 89% | [16] 99.9% | [17] 109% | [18] 113%

COc1nc(N)nc2c1ncn2C1OC(CO)CC1O (stereo not given)
inactive: [1] 110% | [2] 101% | [3] 100% | [4] 112% | [5] 112% | [6] 108% | [7] 113% | [8] 45.6% | [9] 111% | [10] 104% | [11] 101% | [20] 89.7% | [14] 112% | [15] 99.2% | [16] 105% | [17] 100% | [18] 107%

S=c1[nH]ccn1-c1ccccc1Cl
inactive: [1] 106% | [2] 101% | [3] 120% | [4] 120% | [5] 114% | [6] 108% | [7] 100% | [8] 103% | [9] 22.9% | [10] 108% | [12] 104% | [20] 95.4% | [13] 102% | [14] 99.2% | [15] 95.2% | [16] 112% | [17] 107% | [18] 100% | [19] 101%

COC1=CC(=O)c2nc(Cl)ccc2C1=O
active: [2] 0.0099% | [4] -25.5% | [5] -53.9% | [9] -30.9% | [10] -5.38% | [14] -42.5% | [18] -95.7%
inactive: [1] 63% | [3] 130% | [6] 63.6% | [7] 115% | [8] 88.3% | [11] 100% | [20] 48.6% | [13] 113% | [15] 21.7% | [17] 17.4% | [19] 111%

c1ccc2c(c1)Sc1ccccc1S2
inactive: [1] 108% | [2] 103% | [3] 101% | [4] 94.1% | [5] 99.5% | [6] 109% | [7] 101% | [8] 106% | [9] 99.9% | [11] 105% | [12] 105% | [20] 89.6% | [13] 100% | [14] 93.4% | [15] 91.4% | [16] 101% | [17] 102% | [18] 98.2%

CC(=O)c1ccc(C(C)(C)C)cc1
inactive: [1] 105% | [2] 103% | [3] 102% | [4] 107% | [5] 95.2% | [6] 102% | [7] 97.6% | [8] 94.3% | [9] 97.2% | [11] 101% | [12] 96.7% | [20] 97.7% | [13] 95.6% | [14] 99.6% | [15] 91.2% | [16] 101% | [17] 91.1% | [18] 98.5%

COc1ccc(OC)c(/C=C2\CCc3ccccc3C2=O)c1
inactive: [1] 55.5% | [2] 18.3% | [3] 63.4% | [4] 52.9% | [5] 60.3% | [6] 56.3% | [7] 32% | [8] 26% | [9] 75.3% | [10] 15% | [12] 12.8% | [20] 17.4% | [13] 38.6% | [15] 47.6% | [16] 52.9% | [17] 43.5% | [18] 35.6% | [19] 64.9%
